Assay outcomes as filed in PubChem.
An excerpt weighted towards active compounds, which were near 2.3% of everything screened.
Bcl-xL primary – Bcl-xL (human) inhibition. 320,000 compounds, 0.7% hits. Q07817. inhibition, % at 10.9 µM. GST-Bcl-xL / FITC-Bim BH3 peptide fluorescence polarization;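 active = inhibition above the mean of all tested compounds plus 3 SD, cutoff set per campaign, cut at about 30% in these data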;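 note: 0% = DMSO wells and 100% = unlabeled Bim-BH3 peptide competitor; inhibitors lower millipolarization by displacing the labeled peptide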
Target sequence (Q07817 whole entry, looked up): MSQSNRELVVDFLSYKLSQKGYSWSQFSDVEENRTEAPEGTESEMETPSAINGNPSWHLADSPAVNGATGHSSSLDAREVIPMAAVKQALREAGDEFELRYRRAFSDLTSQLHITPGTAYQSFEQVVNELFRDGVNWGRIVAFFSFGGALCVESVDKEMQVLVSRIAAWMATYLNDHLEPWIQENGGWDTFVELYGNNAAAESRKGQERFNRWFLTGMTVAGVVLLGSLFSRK
Mcl1 Noxa PPI – Mcl-1/Noxa interaction inhibition; Q07820; TR-FRET Mcl-1/Noxa peptide binding, 2 h; inhibition, % at 21.7 µM; 220,000 compounds, 1.5% hits; AID 1022;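 active = compounds that cut the protein-peptide binding signal by more than 50% relative to plate controls in a single-dose test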;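 note: His-tagged Mcl-1 with rhodamine Noxa BH3 peptide and terbium anti-His antibody; 0% = Mcl-1 plus Noxa peptide wells and 100% = peptide-only wells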
Target sequence (Q07820 whole entry, looked up): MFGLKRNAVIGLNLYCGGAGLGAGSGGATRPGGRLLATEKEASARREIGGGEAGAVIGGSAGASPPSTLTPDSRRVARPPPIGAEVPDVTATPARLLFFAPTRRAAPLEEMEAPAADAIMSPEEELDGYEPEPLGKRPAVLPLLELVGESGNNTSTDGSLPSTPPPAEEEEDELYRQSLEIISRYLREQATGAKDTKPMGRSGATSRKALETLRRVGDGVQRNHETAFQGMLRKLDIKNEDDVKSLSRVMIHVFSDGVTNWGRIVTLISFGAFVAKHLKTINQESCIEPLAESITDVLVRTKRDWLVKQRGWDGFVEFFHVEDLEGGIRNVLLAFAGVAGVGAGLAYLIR
Mcl1 Bid PPI – disrupts binding of human Mcl-1 to Bid peptide; 220,000 compounds, 0.97% hits; AID 1021; Q07820; TR-FRET Mcl-1/Bid-Dy647 peptide binding, 1536-well; inhibition, % at 21.7 µM;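 active = compounds that cut the binding signal by more than half at the single screening dose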;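 note: His-tagged Mcl-1 with europium anti-His antibody binding Bid BH3 peptide; 0% = Mcl-1 plus peptide wells and 100% = peptide-only wells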
GLD-1 RNA inh – GLD-1-TGE RNA interaction inhibition (C. elegans) | Q17339 | 320,000 compounds, 0.44% hits | inhibition, % at 5.96 µM | purified GLD-1 + fluorescein TGE RNA, fluorescence polarization;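 active = percent inhibition above a per-plate cutoff, the plate mean of test compounds plus 3 SD, cut at about 30% in these data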;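 note: 0% = DMSO wells with GLD-1 and probe and 100% = wells lacking GLD-1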
MCL1 BIM primary – inhibitors of human MCL1 binding to BIM-BH3 peptide. Q07820. GST-MCL1 / FITC-Bim-BH3 fluorescence polarization. inhibition, % at 10.9 µM. 320,000 compounds, 0.68% hits. AID 2057;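 active = inhibition above the mean inhibition of all tested compounds plus 3 SD, set per campaign, cut at about 40% in these data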;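 note: 0% = DMSO wells and 100% = unlabeled Bim-BH3 peptide control; higher means more loss of mP so more displacement of Bim peptide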
Bim-Mcl-1 – human Bim-Mcl-1 interaction inhibition; Q07820; Bead-based flow cytometry, Bim peptide-Mcl-1 binding; 190,000 compounds, 0.1% hits; inhibition, % at 10 µM; in the data active = inhibition above about 40%;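 note: 0% = no compound tracer wells and 100% = peptide blocker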
BCLXL inh confirm – counter-screen for MCL1 inhibitors: confirmation of human Bcl-xL inhibitors; 1,700 compounds, 54% hits; shares compounds with MCL1 BIM primary; GST-Bcl-xL / FITC-Bim BH3 peptide FP binding; inhibition, % at 10.9 µM;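 active = inhibition above a cutoff equal to the mean inhibition of all tested compounds plus 3 SD, cut at about 30% in these data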;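 note: 0% = DMSO wells and 100% = unlabeled Bim BH3 control peptide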
MCL1 BIM confirm – confirmation of human MCL1 and BIM-BH3 interaction inhibitors. shares compounds with MCL1 BIM primary. 1,700 compounds, 61% hits. AID 2168. GST-MCL1 / FITC-Bim-BH3 fluorescence polarization. inhibition, % at 10.9 µM;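 active = inhibition above the average of all tested compounds plus 3 SD, cut at about 40% in these data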;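 note: 0% = DMSO wells and 100% = unlabeled Bim-BH3 control peptide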
An asterisk follows results filed as active; x = no result given; + = active, no number.

SMILES	Bcl-xL primary	Mcl1 Noxa PPI	Mcl1 Bid PPI	GLD-1 RNA inh	MCL1 BIM primary	Bim-Mcl-1	BCLXL inh confirm	MCL1 BIM confirm
COCC(=O)N(Cc1nc2ccccc2c(=O)[nH]1)Cc1cccs1	-4	-12	-43	8	4	1	x	x
CC1(OC(=O)c2cccs2)C(=O)C=C2C=C3CCCN3C=C2C1=O (stereo unspecified)	24	72*	-64	11	63*	x	44*	63*
CC(=O)Nc1ccc(S(=O)(=O)N2CCN(C(=O)C3COc4ccccc4O3)CC2)cc1 (stereo unspecified)	2	x	x	4	5	x	x	x
CC(=O)N1CCN(c2nc(CC(C)C)c3c(c2C#N)CCC3)CC1	166*	11	-10	157*	+	0	19	30
CCOCCCn1c(=NC(=O)c2cccs2)c(C#N)cc2c(=O)n3cccc(C)c3nc21	138*	21	2	106*	151*	x	115*	142*
Cc1cccc(-n2c(O)c(C=Nc3ccccc3-c3n[nH]c(=S)[nH]c3=O)c3ccccc3c2=O)n1	12	45	-20	0	9	x	x	x
O=C1C=C(Nc2ccccc2O)c2ccccc2C1=O	83*	11	-23	99*	100*	-1	15	16
COC(=O)CN(c1ccccc1)S(=O)(=O)c1ccc(F)cc1	2	7	-1	0	+	-2	8	10
CSc1nc2c(c(=O)[nH]1)C(c1cccs1)C1=C(CCCC1=O)N2 (stereo unspecified)	0	7	-42	1	9	-4	x	x
COc1ccc(N/C=C2\CCOC2=O)cc1	4	29	-101	7	3	0	x	x
CCOC(=O)c1[nH]c2ccc(Cl)cc2c1NC(=O)/C=C/c1ccc2c(c1)OCO2	0	23	-21	0	-1	-3	x	x
CC(NC(=O)c1csc2ccccc12)C1CCCO1 (stereo unspecified)	6	11	-4	3	5	-1	x	x
CC(C)N(Cc1ccccc1)C(=O)c1cccs1	4	x	x	-2	0	x	x	x
O=C1OC(C(=O)O)Cc2ccccc21 (stereo unspecified)	2	23	-1	5	64*	1	2	5
CC1CC(C)CN(C(=O)COC(=O)c2cc([N+](=O)[O-])ccc2N2CCOCC2)C1 (stereo unspecified)	-7	x	x	-7	-2	x	x	x
CCC1(c2ccccc2)NC(=O)N(CC(=O)Nc2ccc(OC)nc2)C1=O (stereo unspecified)	167*	x	x	124*	+	x	168*	+
CC(C)(C)NC(=O)NC(=O)CN1CCCc2ccccc21	77*	-3	-72	6	84*	-4	11	13
CCn1c(SC(C)C(=O)O)nc2sc3c(c2c1=O)CCC3 (stereo unspecified)	11	67*	-58	11	44*	-1	15	52*
Cc1ccc(/C=C/C(=O)NCc2ccccn2)o1	23	74*	-75	7	41*	-8	21	51*
CCN1/C(=C/C=C/c2sc3ccccc3[n+]2CC)Sc2ccccc21	+	x	x	0	+	x	+	+
C=CCN1C(=O)[C@]2(c3ccccc31)C1CCCC=C1C(C#N)=C(N)C2(C#N)C#N (stereo partly specified)	-5	10	-16	-1	-6	-1	x	x
O=C(Nc1ccc2nc(-c3ccccc3)[nH]c2c1)c1cccs1	2	18	-25	3	-5	7	x	x
O=C1CSC(=S)N1/N=C/c1ccc(O)c(O)c1O	66*	101*	100*	-5	85*	x	75*	93*
CCCc1ncc(C(O)c2cccc3ccccc23)n1C (stereo unspecified)	2	1	-4	7	5	-9	x	x
COCCCn1c(=NC(=O)c2ccccc2)c(C#N)cc2c(=O)n3cccc(C)c3nc21	181*	18	-5	127*	+	x	76*	105*
SMILES	Bcl-xL primary	Mcl1 Noxa PPI	Mcl1 Bid PPI	GLD-1 RNA inh	MCL1 BIM primary	Bim-Mcl-1	BCLXL inh confirm	MCL1 BIM confirm
N#CC1=C(N)Oc2cc(N)ccc2C1c1ccc(F)cc1F (stereo unspecified)	55*	x	x	4	54*	x	23	23
O=C(O)CC1Sc2nnc(COc3ccc(Cl)cc3)n2N=C1c1ccccc1 (stereo unspecified)	-21	x	x	-1	-12	x	x	x
Cc1n[nH]c(C)c1N1C(=O)c2cccc3c(N4CCCCCC4)ccc(c23)C1=O	+	-76	-81	+	+	2	184*	+
C/C=C/c1ccc(OCC(=O)NCc2ccccc2OC)c(OC)c1	2	-1	-43	0	-1	1	x	x
O=C(O)/C=C/C(=O)NCc1ccccn1	52*	-2	-18	36*	50*	-2	48*	52*
CC1(c2cnc(Nc3ccccc3)s2)CCC(=O)O1 (stereo unspecified)	1	-1	-22	5	-1	-2	x	x
Nc1cc(=O)[nH]c(SCC(=O)N2CCCc3ccccc32)n1	4	-16	-20	3	1	2	x	x
O=S(=O)(NCc1ccco1)c1cccc2cccnc12	12	13	-13	4	154*	10	20	29
Cc1c2ccccc2nc2c(F)c(N(C)C)c(F)c(F)c12	114*	-50	-36	99*	122*	-2	120*	134*
CC(=O)OCC1=C(C(=O)O)N2C(=O)C(NC(=O)c3ccc(COc4cccc(Cl)c4Cl)o3)C2SC1 (stereo unspecified)	29	48	-5	-1	51*	-1	18	66*
O=[N+]([O-])c1cc([N+](=O)[O-])c(Oc2cncc(Cl)c2)cc1NC1CCCCCCC1	0	x	x	-3	-7	x	x	x
N=C1/C(=C/c2coc3ccccc3c2=O)C(=O)N=C2SC(c3ccco3)=NN12	-26	46	-82	-35	-52	x	x	x
CC(=O)Nc1sc2c(c1C(N)=O)CCCC2	-2	5	-12	-2	-8	-3	x	x
COc1ccc(N2C(=O)C3C4C=CC(C4)C3C2=O)c([N+](=O)[O-])c1 (stereo unspecified)	4	-1	-13	7	-7	-1	x	x
CC1=C(c2ccccc2)[N+](=O)C2(CCCC2)N1[O-]	0	4	-3	6	-7	1	x	x
Cn1c(=O)c2[nH]c(-c3ccccc3)c(O)c2n(C)c1=O	+	27	-70	+	+	-2	142*	159*
CN1/C(=C\C=N\NC(=O)c2ccc(O)cc2)C(C)(C)c2ccccc21	39*	-3	-98	32*	47*	-4	-15	-28
O=C(O)C(c1ccccc1)N1C(=O)/C(=C\c2ccc(O)c(O)c2)SC1=S (stereo unspecified)	17	x	x	-72	70*	x	63*	88*
